# Experimental data reported in the supplement of paper PMC8975748.
# Counter-ions that a name gives are not always drawn.
# System: Saccharomyces cerevisiae BY4741 SeMeCo community
# Assay: z-score of subpopulation abundance vs DMSO median, subpopulation auxotrophic for HUM; higher = larger share of this subpopulation than in DMSO controls
# Details: 10 µM; 24 h; SM minimal medium; subpopulation (auxotrophy): HUM
# Procedure: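 Fluorescent four-plasmid SeMeCo (self-establishing metabolically cooperating S. cerevisiae BY4741 community; plasmids pH-mRuby2, pL-mWasabi, pU-eCFP, pM-TagRFP657) was grown 24 h in minimal SM medium with each Selleck FDA-approved drug at 10 µM in 384-well plates. Cells were fixed and imaged by high-content confocal microscopy. For each auxotrophic subpopulation (and the prototroph), a z-score gives the deviation from the DMSO vehicle-control population median.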
row,Compound,z-score of subpopulation abundance
1,CCCCCOc1ccc(-c2ccc(-c3ccc(C(=O)N[C@H]4C[C@@H](O)[C@@H](O)NC(=O)[C@@H]5[C@@H](O)[C@@H](C)CN5C(=O)[C@H]([C@@H](C)O)NC(=O)[C@H]([C@H](O)[C@@H](O)c5ccc(O)cc5)NC(=O)[C@@H]5C[C@@H](O)CN5C(=O)[C@H]([C@@H](C)O)NC4=O)cc3)cc2)cc1,25.3
2,CCCNC(C)C(=O)Nc1ccccc1C (stereo not given) [Prilocaine],-0.22
3,CCCc1nn(C)c2c(=O)[nH]c(-c3cc(S(=O)(=O)N4CCN(C)CC4)ccc3OCC)nc12 [Sildenafil Citrate],-0.06
4,O=C(Cn1cnnn1)N[C@@H]1C(=O)N2C(C(=O)O)=C(CSc3nncs3)CS[C@H]12 [Ceftezole sodium],-0.02
5,CCCN1CCCC[C@H]1C(=O)Nc1c(C)cccc1C [Ropivacaine HCl],-0.03
6,COC(=O)C1=C(C)NC(C)=C(C(=O)OCCN(C)Cc2ccccc2)C1c1cccc([N+](=O)[O-])c1 (stereo not given) [Nicardipine HCl],0.62
7,Nc1ccc(/N=N/c2ccccc2)c(N)n1 [Phenazopyridine HCl],-1.7
8,O=c1ccc2ccc(OCCCCN3CCN(c4cccc5sccc45)CC3)cc2[nH]1 [Brexpiprazole],0.25
9,Cc1[nH]c(=O)c(C#N)cc1-c1ccncc1 [Milrinone],-1.04
10,C/C=C1\[C@H]2C=C(C)C[C@]1(N)c1ccc(=O)[nH]c1C2 [(-)-Huperzine A (HupA)],0.11
11,COc1ncnc(NS(=O)(=O)c2ccc(N)cc2)c1OC [Sulfadoxine],1.04
12,Cc1cc(NS(=O)(=O)c2ccc(N)cc2)no1 [Sulfamethoxazole sodium],1.03
13,Cc1ncc([N+](=O)[O-])n1CCOC(=O)c1ccccc1 [Metronidazole Benzoate],-0.37
14,C[C@@H](O)[C@H]1C(=O)N2C(C(=O)O)=C([C@H]3CCCO3)S[C@H]12 [Faropenem Sodium],0.59
15,CC(C)N1CCN(c2ccc(OCC3COC(Cn4cncn4)(c4ccc(Cl)cc4Cl)O3)cc2)CC1 (stereo not given) [Terconazole],-0.65
16,C[N+]1(C)[C@@H]2CC[C@H]1C[C@@H](OC(=O)C(O)c1ccccc1)C2 (stereo not given in full) [Homatropine Methylbromide],0.4
17,CC(Cc1ccc(O)c(O)c1)C(C)Cc1ccc(O)c(O)c1 (stereo not given) [Nordihydroguaiaretic acid (NDGA)],-0.77
18,CCC(=O)NS(=O)(=O)c1ccc(-c2c(-c3ccccc3)noc2C)cc1 [Parecoxib Sodium],1.38
19,C[C@H]1O[C@@H](O[C@H]2[C@@H](O)C[C@H](O[C@H]3[C@@H](O)C[C@H](O[C@H]4CC[C@@]5(C)[C@H](CC[C@@H]6[C@@H]5C[C@@H](O)[C@]5(C)[C@@H](C7=CC(=O)OC7)CC[C@]65O)C4)O[C@@H]3C)O[C@@H]2C)C[C@H](O)[C@@H]1O [Digoxin],-0.77
20,CCCCc1oc2ccccc2c1C(=O)c1cc(I)c(OCCN(CC)CC)c(I)c1 [Amiodarone HCl],4.79

row,Compound,z-score of subpopulation abundance
1,CC(=O)NS(=O)(=O)c1ccc(N)cc1 [Sulfacetamide Sodium],0.62
2,CCC[C@@H]1C[C@@H](C(=O)N[C@@H]([C@H]2O[C@H](SC)[C@H](O)[C@@H](O)[C@H]2O)[C@@H](C)O)N(C)C1 [Lincomycin Hydrochloride Monohydrate],-0.11
3,CN(Cc1ccc(C(C)(C)C)cc1)Cc1cccc2ccccc12 [Butenafine HCl],-1.45
4,CC[C@H](c1ccc(O)cc1)[C@@H](CC)c1ccc(O)cc1 [Hexestrol],-0.88
5,O=C(O)c1ccccc1O [Salicylic acid],-1.03
6,N#C/C(=C1/SC[C@@H](c2ccc(Cl)cc2Cl)S1)n1ccnc1 [Luliconazole],10.6
7,CC[C@H](C)C(=O)O[C@H]1CCC=C2C=C[C@H](C)[C@H](CC[C@@H]3C[C@@H](O)CC(=O)O3)[C@H]21 [Mevastatin],-0.29
8,CC(=O)OCC1=C(C(=O)O)N2C(=O)[C@@H](NC(=O)Cc3cccs3)[C@H]2SC1 [Cephalothin],-0.69
9,O=C1CN(/N=C/c2ccc(-c3ccc([N+](=O)[O-])cc3)o2)C(=O)N1 [Dantrolene sodium],-2.36
10,CCc1cc(C(N)=S)ccn1 [Ethionamide],-0.25
11,CCC1(C)CC(=O)NC1=O (stereo not given) [Ethosuximide],-0.44
12,CCCCOc1ccc(CC(=O)NO)cc1 [Bufexamac],-1.13
13,CC1(C)S[C@@H]2[C@H](NC(=O)[C@H](N)c3ccccc3)C(=O)N2[C@H]1C(=O)OCOC(=O)[C@@H]1N2C(=O)C[C@H]2S(=O)(=O)C1(C)C [Sultamicillin Tosylate],0.26
14,CC(C(=O)O)c1ccc(C(=O)c2cccs2)cc1 (stereo not given) [Suprofen],-1.16
15,Nc1ccc(S(=O)(=O)Nc2ncccn2)cc1 [Sodium sulfadiazine],-0.68
16,Nc1ccc(S(=O)(=O)Nc2nccs2)cc1 [Sulfathiazole],0.33
17,CC(=O)[O-].[K+] [Potassium acetate],-0.43
18,O=C(O)C1=C(CSc2nnnn2CS(=O)(=O)O)CS[C@@H]2[C@H](NC(=O)[C@H](O)c3ccccc3)C(=O)N12 [Cefonicid sodium],-0.26
19,CN(C)CCC[C@@]1(c2ccc(F)cc2)OCc2cc(C#N)ccc21 [Escitalopram Oxalate],-0.36
20,Cc1ccc(O)c([C@H](CCN(C(C)C)C(C)C)c2ccccc2)c1 [Tolterodine tartrate],1.13
